PubChem BioAssay (NCI)
Compounds without any hit were thinned out: in the full panel of roughly 79,000, 15% have a hit. Values without a mark were called inactive. The source made the active and inactive calls. Cut-off read from the data, not from the text of the source: active = growth inhibition above about 70%; inactive = the rest.

How the values were obtained:
[1] = NCI Yeast Anticancer Drug Screen. Data for the rad50 strain (AID 155);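 note: 0% = growth of vehicle-only cultures of the same strain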; conditions: S. cerevisiae rad50 strain growth inhibition; at 50.0 µM; active compounds read high
Method in brief: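 Compounds were tested on a yeast strain with an engineered DNA damage repair alteration; the reported value is growth inhibition normalised to vehicle treatment.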

[2] = NCI Yeast Anticancer Drug Screen. Data for the mec2-1 strain (AID 157); conditions: S. cerevisiae mec2-1 strain, at 50.0 µM, active compounds read high
Method in brief: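 mec2-1 yeast strain, carrying an alteration in DNA damage repair or cell cycle control, was exposed to compounds; growth inhibition was measured relative to vehicle-treated controls.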

[3] = NCI Yeast Anticancer Drug Screen. Data for the sgs1 mgt1 strain (AID 161);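 note: 0% = growth of cultures given vehicle only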; conditions: S. cerevisiae sgs1 mgt1 strain, at 50.0 µM, active compounds read high
Method in brief: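 Compounds are added to genetically altered yeast, and growth is compared with cultures given vehicle alone to give percent inhibition.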

[4] = NCI Yeast Anticancer Drug Screen. Data for the cln2 rad14 strain (AID 165);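 note: 0% = growth equal to vehicle treated cultures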; conditions: S. cerevisiae cln2 rad14 strain, at 50.0 µM, active compounds read high
Method in brief: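 Yeast carrying cln2 and rad14 alterations (cell cycle control and DNA damage repair) were exposed to compounds. Growth inhibition was measured against vehicle-treated controls.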

[5] = NCI Yeast Anticancer Drug Screen. Data for the bub3 strain (AID 167); conditions: S. cerevisiae bub3 mutant strain, at 50.0 µM, active compounds read high
Method in brief: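 Growth of a checkpoint-deficient yeast mutant is measured after compound exposure. Values represent inhibition relative to vehicle.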

[6] = NCI Yeast Anticancer Drug Screen. Data for the mlh1 rad18 strain (AID 175); conditions: S. cerevisiae mlh1 rad18 strain growth inhibition; at 50.0 µM; active compounds read high
Method in brief: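 Growth inhibition of the yeast strain was measured after compound exposure and expressed relative to vehicle-treated controls. The strain carries defined defects in DNA damage repair.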

SMILES | growth inhibition [1] | growth inhibition [2] | growth inhibition [3] | growth inhibition [4] | growth inhibition [5] | growth inhibition [6]
CN(C)CCCOC(=O)C(O)(Cc1ccccc1)C1CC1 (stereo unspecified) | 10.7% | 15.4% | 6.25% | 5.35% | 28.6% | 15.1%
CC(=O)C1=C(C)Cn2c(=O)c3ccccc3c(=O)n2C1 | -4.7% | -18.5% | -10.7% | 10% | -15.7% | -0.05%
CC/C(=N/Nc1cn[nH]c(=O)c1Cl)c1ccccc1 | 4.6% | -0.6% | -0.5% | -35.6% | 19% | -1.5%
CN=C(N/N=C/c1ccccc1)N(C)C | 5.95% | 11.1% | -5.35% | -3% | 23.9% | 10.4%
CC(C)C(CNC(=S)Nc1ccccc1)(c1ccccc1)c1ccccc1 | 6.9% | 13.1% | 5.25% | 1.85% | 8.95% | 12.8%
CCCCCCCCC(Cl)C(Cl)CCCCCCCC(=O)OC (stereo unspecified) | -30.2% | -33% | -20.3% | -13.8% | -5.15% | -22.1%
CN(c1ccc(Br)cc1)c1nc(N)nc(N)c1N=O | 16.4% | -10.6% | 5.05% | -98.6% | 5.2% | -1.8%
CCCCC/C(=N\Nc1ccc([N+](=O)[O-])cc1[N+](=O)[O-])c1ccc(-c2ccccc2)cc1 | 13.9% | 6.05% | -6.9% | 19.1% | -5.95% | 0.6%
O=C1C(Br)=C(c2ccccc2)C(c2ccccc2)=C1c1ccccc1 | 45.6% | 25.9% | 51% | 21.9% | 22.7% | 55%
CC(C)(C)NC(=O)NCC1CCCC1NC(=O)NC(C)(C)C (stereo unspecified) | 1.45% | -4.95% | 3.65% | -5.45% | 7.35% | -10.4%
CN(C)CCCNC(=O)N/N=C/c1ccc(O)cc1 | -10.2% | -25.1% | 7% | 17.8% | 1.65% | -25.2%
Cc1cc(N(CCC#N)CCC#N)ccc1/C=C(\NC(=O)/C=C/c1ccccc1)C(=O)N=[N+]=[N-] | -30.4% | -31.9% | -44.9% | -19.4% | -21.1% | -7.2%
CC(=O)Nc1cc(C)ccn1 | 1.2% | 0.6% | 10.6% | -35% | -2.95% | 19.4%
O=C(/C=C/c1ccc(Cl)cc1)c1cccs1 | -2.85% | -14.3% | 36.6% | 1.25% | 9.55% | -7.75%
COc1ccc2nc(-c3ccccc3)cc(OCC(=O)O)c2c1 | -30.2% | 21.2% | -7.5% | -13.1% | 10.1% | -15.8%
COC(=O)Nc1c2c(nc3ccccc13)-c1ccccc1C(C)(C)C2OC (stereo unspecified) | 49.5% | 12.6% | 58.1% | -7.7% | 84% (active) | 67%
O=[N+]([O-])c1ccc(N=Nc2ccc(O)c3c(O)cc(S(=O)(=O)O)cc23)cc1S(=O)(=O)O | 30.6% | 9% | 6.85% | -24.8% | -11.4% | 50.1%
CC(C)NC1(C(N)=O)CCN(Cc2ccccc2)CC1 | 7.85% | -17.2% | 8.1% | -3.15% | -51.9% | 18.1%
OC1(c2cccc(C(F)(F)F)c2)CCNCC1 | -21.8% | -13.5% | -7.4% | -6.9% | -22.6% | -8.3%
CCOC(=O)C(C#N)=C1CC(C)OC(C)C1 (stereo unspecified) | 12.3% | 0.65% | 5.85% | -33.6% | 17.4% | 4.15%
CC(C)/C=N/N=C/C(C)C | -15.8% | 9.7% | -16.6% | 15.3% | -13.6% | -12.8%

SMILES | growth inhibition [1] | growth inhibition [2] | growth inhibition [3] | growth inhibition [4] | growth inhibition [5] | growth inhibition [6]
CCCCCCCCCCCCCCCCCC(=O)N1C(=O)c2ccccc2C1=O | 22.6% | 2.35% | 6.75% | -8.85% | -2.65% | 29.9%
CC1=C/C(=N\NC(=O)c2ccc[n+](C)c2)CC(C)(C)C1 | 18.7% | 2.2% | 6% | 18.4% | -5.4% | 12.2%
Cc1ccccc1NC(=O)CSc1nnc(Cc2ccccc2)o1 | -15.3% | -20.6% | -36.8% | -13.5% | -33.8% | -35.5%
COc1ccc(/C=N/N=C/c2ccc(OC)cc2)cc1 | 22.3% | 0.7% | -14.1% | -34.5% | -19.8% | 17.8%
NC1C([O-])OC(CO)C(O)C1O.O=C1OC(C(O)CO)C([O-])=C1[OH2+].[Cu+2] (stereo unspecified) | -0.4% | -0.15% | -19.6% | -8.25% | -1.55% | -12.8%
COc1cnn(-c2ccccc2)c(=O)c1Cl | -1.4% | -7.35% | -1.85% | -3.7% | 0.8% | -13.9%
N=N/C(=C\c1c(O)[nH]c2ccccc12)c1ccccc1 | -7.35% | 13.6% | 34.2% | -35.2% | 57.3% | -8.75%
CN(C)S(=O)(=O)N(C)C | -1.55% | 6.4% | 15.4% | 6.1% | -8.45% | 26.2%
CCOC(C)=C(C#N)C#N | 8.9% | -9.4% | 8.95% | -7.85% | -10.2% | 4.9%
COc1ccc(C(=O)/C=C/c2ccc(OCC(=O)O)cc2)cc1 | 22.6% | 12.3% | 18.1% | 21.8% | -5.75% | 42.8%
CC(C)CCc1c(N)nc(N)[nH]c1=O | 6.8% | -13.6% | -8.6% | -42% | 1% | 3.75%
O=S(=O)(O)c1ccccc1P(c1ccccc1)c1ccccc1 | 17.1% | 17.7% | 8.15% | 36.1% | 17.6% | 14.6%
CCOC(=O)C1=C(C(C)=O)C(c2cccc([N+](=O)[O-])c2)C(C(C)=O)=C(C(=O)OCC)N1 | -1.8% | 4.05% | -8.8% | -2.8% | -13.6% | 7.25%
CC1(C)OC2COC3(CO)OC(C)(C)OC3C2O1 (stereo unspecified) | -2.2% | 20.6% | 15.4% | -65.5% | 15.2% | 17.4%
COC(=O)n1oc2c(Br)cc(Br)cc2c1=O | -4.15% | -10.4% | 1.45% | -6.85% | -0.2% | 0.8%
OCc1cc(Cl)cc(Cc2cc(Cl)cc(Cc3cc(Cl)cc(Cc4cc(Cl)cc(Cc5cc(Cl)cc(CO)c5O)c4O)c3O)c2O)c1O | -14.8% | -17.4% | -9.35% | -28.4% | -18.9% | -27.9%
CC(C)OC(=O)/C=C/C(=O)OC(C)C (tested in a mixture with another compound) | -13.1% | -6.9% | -13.6% | -20.4% | -13.8% | -23.1%
O=C1c2cc([N+](=O)[O-])cc3cc([N+](=O)[O-])cc(c23)C(=O)N1CCNCCNCCNCCN1C(=O)c2cc([N+](=O)[O-])cc3cc([N+](=O)[O-])cc(c23)C1=O | 85.1% (active) | 90.4% (active) | 91.5% (active) | 90.8% (active) | 89% (active) | 86.1% (active)
CCOC(=O)C(Nc1cc([N+](=O)[O-])ccc1C(=O)OC)(OC)C(=O)OCC | 13.2% | 15.4% | 34.1% | 0.95% | 1.15% | 27.4%
O=c1nc2n(cc1F)C1OC(CCl)C(O)C1O2 (stereo unspecified) | 8.55% | -8% | 15.7% | 1.05% | 6.9% | 2.2%
